PP5 primary: PP5 phosphatase inhibitors, primary screen, biochemical, fluorescence; purified PP5c, OMFP substrate fluorescence; 320,000 compounds, 0.18% hits; Serine/threonine-protein phosphatase 5 (Homo sapiens), P53041; inhibition, % at 6.7 µM;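 active = inhibition above the campaign's mean inhibition across all tested compounds plus 3 SD, cut at about 9.5% in these data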;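 note: 0% = DMSO only and 100% = 100 µM cantharidin control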
Fam108B counter: mouse Fam108B serine hydrolase inhibitors, primary screen, counter-screen for RBBP9 inhibitor project, biochemical, fluorescence polarization | 300,000 compounds, 0.33% hits | recombinant Fam108B, FP-Rh probe fluorescence polarization | AID 1947, 2009 | inhibition, % at 9.51 µM;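 active = inhibition above the screen mean inhibition plus 3 SD, computed separately per campaign, cut at about 18% in these data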;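 note: inhibitors lower polarization as less probe binds the enzyme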
PME-1 inh: PME-1 inhibitors via competitive probe labeling, primary screen, biochemical, fluorescence polarization, FP-Rh probe, HTS | Protein phosphatase methylesterase 1 (Homo sapiens), Q9Y570 | recombinant PME-1 | inhibition, % at 5.9 µM | 320,000 compounds, 0.53% hits;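 active = inhibition above the campaign mean of all compounds plus 3 SD, cut at about 26% in these data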;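 note: competitive labeling of PME-1 active site by serine hydrolase directed probe; 0% = PME-1 with DMSO and 100% = wells lacking PME-1 enzyme; inhibitors block probe labeling so polarization falls and inhibition rises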
LYPLA2 inh: LYPLA2 inhibitors, primary screen, counter-screen for PME1 inhibitor project, biochemical, fluorescence polarization, FP-Rh probe ABPP. recombinant LYPLA2. inhibition, % at 5.9 µM. 320,000 compounds, 0.38% hits;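 active = inhibition above the screen-wide mean plus 3 SD, limit set per campaign, cut at about 26% in these data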;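 note: 0% = LYPLA2 with DMSO and 100% = wells lacking LYPLA2 enzyme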
Target sequence (O95372 whole entry, looked up): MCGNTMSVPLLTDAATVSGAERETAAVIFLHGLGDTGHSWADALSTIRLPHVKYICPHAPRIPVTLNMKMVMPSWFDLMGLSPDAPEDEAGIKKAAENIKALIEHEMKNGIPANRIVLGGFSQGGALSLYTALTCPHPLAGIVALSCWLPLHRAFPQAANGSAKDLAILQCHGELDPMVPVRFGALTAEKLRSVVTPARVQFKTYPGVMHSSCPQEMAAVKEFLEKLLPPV
LYPLA1 inh: LYPLA1 inhibitors, primary screen, counter-screen for PME1 inhibitor project, biochemical, fluorescence polarization, FP-Rh probe ABPP; 320,000 compounds, 0.16% hits; recombinant LYPLA1; inhibition, % at 5.9 µM; AID 2174, 2009;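 active = inhibition above the mean of all tested compounds plus 3 SD, set per campaign, cut at about 14% in these data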;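 note: inhibitors block serine hydrolase probe labeling of LYPLA1 so polarization falls; 0% = enzyme with DMSO and 100% = wells lacking LYPLA1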
Target sequence (O75608 whole entry, looked up): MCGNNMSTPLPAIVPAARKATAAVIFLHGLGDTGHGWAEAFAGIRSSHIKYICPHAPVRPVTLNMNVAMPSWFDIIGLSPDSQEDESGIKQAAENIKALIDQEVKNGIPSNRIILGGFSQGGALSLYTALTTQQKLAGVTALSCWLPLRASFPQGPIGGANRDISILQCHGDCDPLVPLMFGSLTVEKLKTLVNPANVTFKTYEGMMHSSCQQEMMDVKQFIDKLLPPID
PP1 counter: PP1-alpha phosphatase inhibitors, primary screen, counter-screen for PP5 inhibitor project, biochemical, fluorescence, OMFP substrate, single point; Serine/threonine-protein phosphatase PP1-alpha catalytic subunit (Homo sapiens), P62136; purified PP1alpha; inhibition, % at 6.7 µM; 320,000 compounds, 0.9% hits;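 active = inhibition above the mean inhibition of all tested compounds plus 3 SD, computed separately for each screening campaign, cut at about 15% in these data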
LYPLA1 confirm: LYPLA1 inhibitors, retest, confirmation, counter-screen for PME1 inhibitor project, biochemical, fluorescence polarization, FP-Rh probe ABPP | shares compounds with LYPLA1 inh | recombinant LYPLA1 | inhibition, % at 5.9 µM | 480 compounds, 69% hits | AID 2233, 2010;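 active = mean inhibition across replicates above the hit cutoff set in the primary screen, cut at about 15% in these data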;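 note: loss of FP-Rh probe labeling of LYPLA1 seen as lower polarization; 0% = LYPLA1 with DMSO and 100% = wells lacking LYPLA1 enzyme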
Starred values were filed as active, the others as inactive; / = no result given; + = active, no number. In the library only some 1.8% were active in any assay of this set; here they are far more common.

SMILES | PP5 primary | Fam108B counter | PME-1 inh | LYPLA2 inh | LYPLA1 inh | PP1 counter | LYPLA1 confirm
Cn1c(=O)c2cc(NCc3ccccc3)nnc2n(C)c1=O | 3 | 14 | 29* | 25 | 19* | -3 | 3
Cc1ccc(Oc2ccc(Cl)cc2N)cc1 | 2 | -2 | 0 | 0 | 2 | 1 | /
CN(C(=O)CCc1nc2ccccc2c(=O)[nH]1)C1CCS(=O)(=O)C1 (stereo unspecified) | 3 | / | 3 | -1 | -5 | -4 | /
CCCCC1OC23CCCCC2C(C#N)(C#N)C1(C#N)C(=N)O3 (stereo unspecified) | 5 | 4 | 10 | 17 | 15* | 0 | 2
CCc1ccc(OCC(=O)Nc2ccc(S(=O)(=O)Nc3cc(C)on3)cc2)c(Br)c1 | 4 | -11 | -8 | 0 | -6 | 3 | /
Cn1c(=O)[nH]c2nnc(-c3ccc(Cl)c(Cl)c3)nc2c1=O | -1 | 6 | 14 | 3 | 14* | -3 | 24*
C=CCn1c(O)c(N=NC(=S)Nc2ccc(OC)cc2)c2ccccc21 | 7 | 13 | -6 | 7 | 30* | 9 | 33*
CC(C)(C)N1CC23C=CC(C[C@@H]2C1=O)O3 (stereo partly specified) | 0 | 0 | 3 | -2 | -3 | -3 | /
O=C(CBr)Nc1c2c(nn1-c1ccccc1)CSC2 | 1 | -2 | -5 | 4 | 1 | -1 | /
O=C1CC2(CCN(C(=O)COc3ccc(Cl)cc3)CC2)Oc2ccccc21 | 4 | -1 | 1 | 20 | 16* | 1 | 21*
O=C(O)c1cccc(N/N=C/c2cc(Br)cc(Br)c2O)c1 | 3 | 18 | 58* | 14 | 24* | 3 | 20*
COC(=O)c1sc2nc(C)cc(C)c2c1N | 1 | 0 | -1 | -2 | -3 | 0 | /
CCN(c1ccc(NC(=O)c2ccc(N3CCCC3=O)cc2)cc1)C(C)C | 0 | 5 | 7 | 0 | 16* | -2 | 17*
CC(=O)Nc1ccc(S(=O)(=O)Nc2ccc(Cc3ccncc3)cc2)cc1 | 1 | 4 | 0 | 9 | 41* | 2 | 54*
COc1cc(CNCCCN2CCOCC2)c(Br)cc1OCC(=O)Nc1ccccc1C | -4 | 3 | 5 | 9 | 17* | -3 | 0
COc1ccc(/C=C2/Sc3ccc(C(=O)NCCCN4CCOCC4)cc3NC2=O)cc1OC | -4 | -4 | 15 | 7 | 37* | -4 | 67*
COc1cccc(CNC(=O)CCS(=O)(=O)c2cc3c(cc2C)NC(=O)CO3)c1 | 2 | 6 | -2 | 2 | 0 | 2 | /
c1ccc2[nH]c(CN3CCN(c4ncnc5c4oc4ccccc45)CC3)nc2c1 | 5 | -2 | 9 | 4 | 17* | 6 | 18*
CCOc1ccccc1NC(=O)CCS(=O)(=O)c1ccc(OC)cc1 | 2 | -2 | 3 | 1 | -2 | -1 | /
O=C(O)c1ccc(CSc2nc3ccccc3c(=O)n2-c2ccccc2)cc1 | 3 | -2 | 2 | 22 | 17* | 6 | 27*
COc1ccccc1NS(=O)(=O)c1cc(NC(=O)c2cccs2)ccc1N1CCCC1 | 7 | 7 | -14 | -7 | -15 | 2 | /
CC1=NN(c2ccc(F)cc2)C(=O)C1C(c1cccc(O)c1)c1c(C)[nH]n(-c2ccc(F)cc2)c1=O (stereo unspecified) | 2 | 9 | -3 | 4 | -1 | -2 | /
Cc1cc(OCC(=O)N2CCN(c3ccccn3)CC2)c(C)cc1Br | -3 | 5 | 1 | 6 | 2 | -5 | /
O=C(Nc1ccncc1)c1ccc2c(c1)C(=O)N(C1CCCCC1)C2=O | 5 | -1 | -9 | 52* | 26* | 3 | 31*
O=C(COc1ccc(Br)cc1)N1CCN(c2ccc([N+](=O)[O-])c(N3CCCCC3)c2)CC1 | 2 | 7 | 2 | 7 | 66* | 11 | 76*
SMILES | PP5 primary | Fam108B counter | PME-1 inh | LYPLA2 inh | LYPLA1 inh | PP1 counter | LYPLA1 confirm
C/C(=C\C(=O)c1ccccc1)Nc1ccc(O)cc1 | 5 | 4 | 13 | 25 | 10 | 2 | /
O=C(NCCN1C(=O)S/C(=C\c2ccc(Cl)c([N+](=O)[O-])c2)C1=O)C1=COCCO1 | -1 | -3 | 3 | 3 | 3 | 1 | /
CCOC(=O)NC(=O)/C(C#N)=C\Nc1ccc(Cl)cc1Cl | -1 | 0 | -4 | -2 | -1 | -4 | /
Cc1ccc(CNC(=O)C2CCN(S(=O)(=O)c3ccc4c(c3)CC(C)N4C(=O)C3CCC3)CC2)o1 (stereo unspecified) | -1 | -5 | 5 | 12 | 16* | -4 | 19*
Cc1nc2c(C(=O)NCCc3ccccc3Cl)c[nH]n2c(=O)c1Cl | 3 | 11 | 12 | 13 | 18* | 17* | 16*
O=C(CC1N=C(Cc2ccccc2)NNC1=O)N/N=C/c1ccc([N+](=O)[O-])cc1 (stereo unspecified) | 2 | 1 | 11 | -3 | 26* | 1 | 23*
Cc1[nH]c2ccccc2c1/C=N/NC(=O)c1ccccc1 | 1 | -2 | 1 | 7 | 0 | -2 | /
COC(=O)C(=C/C=C/N1CCOCC1)C(=O)OC | 2 | 6 | 7 | 14 | 15* | -1 | -1
COc1ccccc1NC(=O)NNC(=O)CCN1CCOCC1 | 4 | 5 | -2 | 3 | 2 | 3 | /
COc1ccc2nc(NC(=O)c3sc4nc(C)cc(C)c4c3N)sc2c1 | 1 | -4 | 0 | 5 | 15* | -2 | 18*
Cc1nc2ccc(C(=O)Nc3cccc([N+](=O)[O-])c3)cc2s1 | 1 | 3 | -1 | -4 | 15* | -3 | 22*
O=C(Nc1cccc2ncccc12)c1ccc(Cl)cc1 | 1 | -1 | -2 | 0 | 29* | -2 | 3
COC(=O)COC(=O)c1ccc(O)cc1 | 1 | -2 | -4 | 3 | 15* | -1 | 2
Cc1cc(C)cc(OCC(=O)OCC(=O)c2ccc3c(c2)NC(=O)CO3)c1 | 4 | -1 | -5 | 4 | 0 | 0 | /
